Source: PubChem BioAssay
Vif imaging: HIV Vif self-association inhibitors, primary screen, imaging, HEK293T, single point; inhibition, % at 7.49 µM; HEK293T cells, Vif self-association by quenched fluorescence, 24 h; 340,000 tested, 0.35% active; in the data active = inhibition above about 50%, passing the limit was not always enough; inconclusive = no clear call, values can overlap the other calls; inactive = below about 31%
HSF1 activator: HSF-1 activators, primary screen, NIH3T3-HGL cells, MG132 stress, luminescence, single point | activation, % at 9 µM | NIH3T3-HGL HSF-1 luciferase reporter, 8 h; 100% = twice DMSO control signal | 300,000 tested, 1.7% active | AID 504408, 2011;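 active = mean replicate activation of at least 50% with a set share of replicates each reaching 50%; inconclusive = only one of those two conditions met; inactive = mean below 50% and too few replicates reaching it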;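 note: 0% = median of the neutral control wells and 100% = twice that signal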
HSF1 inhib: HSF1 inhibitors in luciferase reporter cells, primary screen, cell-based, NIH3T3, luminescence; NIH3T3-HGL HSE-luciferase, MG132-induced, luminescence 8 h; stronger effect = lower value; activity change, negative = inhibition, % at 7.5 µM (by protocol); 300,000 tested, 0.77% active;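 active = more than half of replicate wells show activity change below -50%, luminescence cut by over half; inconclusive = some wells, but at most half, below -50%; inactive = no replicate well below -50%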;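 note: luciferase reports HSF-1 transcriptional activity via heat shock element; 0% = median of DMSO wells and -100% = zero luminescence signal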
esBAF inh: Bmi1 luciferase reporter increase in mESCs, primary screen, esBAF inhibitor project, mouse ES cells, Bmi1 luciferase knock-in, single point; reporter increase, % at 12.5 µM; 24 h; 100% = twice the neutral-well signal; AID 602393, 2012; 350,000 tested, 2% active; in the data active = activation above about 40%; inconclusive = no clear call, values can overlap the other calls;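 note: 0% = median of the plate's neutral control wells and 100% = double that signal; a rise in the Bmi1 reporter signal indicates esBAF inhibition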
Starred values were filed as active, the others as inactive; i = inactive; ? = inconclusive; / = not tested or not shown. A selection: hits, their analogues and other compounds. The true share with any hit is near 3.4%.

SMILES	Vif imaging	HSF1 activator	HSF1 inhib	esBAF inh
O=C1COc2ccc(C(=O)/C=C/c3ccccc3)cc2N1	6.2	53.4*	22.0	/
CCOc1cccc(C(=O)Nc2ccc(NC(=O)c3cc4ccccc4o3)c(OC)c2)c1	71.2*	12.7	-0.4	-3.4
Cc1ccc(-c2cc(C(=O)Nc3cccnc3)c3ccccc3n2)o1	0.1	52.1*	34.4	7.0
CCCc1ccc2oc(C(=O)N(C)Cc3ccn[nH]3)c(C)c2c1	-2.1	33.3	25.5	74.9*
O=C(O)COc1ccccc1/C=N/NC(=O)c1ccc(F)cc1	2.2	-20.2	-10.2	3.1
Cc1occc1C(=O)N/N=C/C(Br)=C/c1ccccc1	-4.5	313.5*	207.4	32.1
COc1cc(C(=O)N/N=C/c2sccc2C)cc(OC)c1OC	75.5*	-21.3	-6.9	/
CC(C)NC(=O)Nc1cccc2c1O[C@H](CN(C)S(=O)(=O)c1ccc(F)cc1)[C@H](C)CN([C@@H](C)CO)C2=O	/	/	/	-1.7
CCc1ccc(NC(=O)C2C3/C=C\CCCCC32)cc1 (stereo unspecified)	0.2	/	15.4	60.8*
O=C(Nc1ccn(Cc2ccccc2)n1)c1ccc2c(c1)OCO2	1.7	21.4	23.6	/
CCCOc1ccc2cc(C(=O)NCc3ccccc3)c(=O)oc2c1	-4.6	-68.2	-60.6*	-3.5
COc1ccc(S(=O)(=O)N2CCCC(C(=O)NCCC3=CCCCC3)C2)cc1 (stereo unspecified)	-3.2	35.3	8.4	10.9
O=C1c2ccccc2NC(c2ccccn2)N1c1ccc(Cl)cc1 (stereo unspecified)	3.5	21.9	8.7	60.7*
Clc1cccc(OCc2nnc(-c3ccccc3Br)o2)c1	-1.8	28.7	20.9	30.8
CSc1ccccc1OCc1cc(C(=O)N2CCN(c3ncccn3)CC2)no1	-2.5	14.1	2.5	38.2
Nc1[nH]n(-c2ccccc2)c(=O)c1N=Nc1ccccc1	-3.1	44.1	41.1	53.9*
CC(C)C(=O)Nc1nc2cc3c(cc2s1)OCO3	4.4	30.3	12.1	68.0*
Cc1ccc(N2CCN(C(=S)c3ccc(N(C)C)cc3)CC2)cc1	66.0*	-25.6	-23.5	30.3
CCOc1ccc(-c2ccc(SCc3ccccn3)nn2)cc1	-1.6	15.6	-2.3	/
CO[C@H]1CN(C)C(=O)c2cc(NC(=O)NC(C)C)ccc2OC[C@H](C)N(CCC(F)(F)F)C[C@@H]1C	/	/	/	5.5
O=C(O)CSc1nc2ccccc2nc1Cc1ccccc1F	-9.8	53.5*	22.9	/
CCOc1cccc(/C=N/NS(=O)(=O)c2ccc(C)c([N+](=O)[O-])c2)c1O	-1.3	6.1	3.1	/
C[C@@H]1CCCCO[C@@H](CN(C)Cc2ccc(C(F)(F)F)cc2)[C@@H](C)CN([C@@H](C)CO)C(=O)c2cc(NC(=O)C3CCCCC3)ccc2O1	/	/	/	2.4
Cc1c(C(=O)Nc2cccnc2)oc2ccc(Br)cc12	0.0	30.5	20.1	60.3*
CCN(CC)CC(=O)Nc1nc(-c2ccc(Cl)cc2)cs1	-11.0	10.9	11.8	11.8
SMILES	Vif imaging	HSF1 activator	HSF1 inhib	esBAF inh
O=C1CCC[C@@H]2[C@H](Cc3ccccc3)[C@@H](O)C[C@@H]3CCN1[C@@H]32	-4.0	/	/	-1.6
O=C(NC(=S)N1CCN(c2ccc(Cl)cc2[N+](=O)[O-])CC1)c1ccco1	-3.9	9.2	-11.7	/
N#Cc1cc(Oc2cccc3cccnc23)c(-n2nnc3ccccc32)cc1C#N	-2.0	211.0*	182.7	/
CCCC(=O)Nc1ccc2c(c1)C(=O)N(C)C[C@H](OC)[C@H](C)CN(CCC(F)(F)F)[C@@H](C)CO2	/	/	/	-2.4
CNC[C@H]1Oc2cc(C#CC3(O)CCCC3)ccc2S(=O)(=O)N([C@@H](C)CO)C[C@H]1C	/	/	/	-4.5
COc1ccc(NC(=O)c2cc(-c3cc(C)ccc3O)n[nH]2)cc1Cl	3.5	4.4	13.3	7.8
O=c1c2ccccc2nnn1COc1cccc(Cl)c1	-8.3	73.6*	55.3	59.5*
COc1ccc(CN(C)C[C@@H]2OCCCC[C@H](C)Oc3ccc(NC(=O)c4ccncc4)cc3C(=O)N([C@H](C)CO)C[C@H]2C)cc1	/	/	/	-2.9
CN(C)S(=O)(=O)c1ccc(/C(O)=C2/C(=O)C(=O)N(Cc3cccnc3)C2c2cccs2)cc1 (stereo unspecified)	-8.9	2.0	-4.4	/
O=S(=O)(c1ccc(OCc2nc3ccccc3s2)c(Cl)c1)N1CCOCC1	1.0	22.7	7.4	85.6*
COc1ccc(/C=N/Nc2snc(SC)c2C#N)cc1OC	-1.2	42.5	39.5	52.5*
COCC(=O)N1CC[C@@H]2[C@H]1c1cc(-c3ccc(C#N)cc3)ccc1N[C@@H]2CO	/	/	/	-5.3
CNC(=O)c1c(Br)cnn1-c1ccc(C)cc1	-10.1	?	32.2	83.5*
COCC#Cc1ccc2c(c1)O[C@@H](CN(C)Cc1ccccc1)[C@H](C)CN([C@@H](C)CO)S2(=O)=O	/	/	/	-6.2
O=C(C[C@H]1CC[C@H]2[C@@H](COC[C@H](O)CN2Cc2cccc(Cl)c2)O1)NCC1CCCCC1	/	/	/	9.9
Nc1ccc2cc3ccccc3cc2c1	i	/	/	48.5*
CNC(=S)N(Cc1ccco1)Cc1cc2cc(OC)c(OC)cc2[nH]c1=O	-2.7	56.7*	14.6	/
Cn1c(O)c(C=Nc2ccc(Br)cc2)sc1=O	11.8	57.7*	24.2	/
Cc1ccc(NC(=O)CN(C)Cc2nc3ccccc3c(=O)[nH]2)c(Br)c1	-14.1	52.9*	24.3	/
Cc1ccc(-n2ncc(Cl)c2C(=O)NC2CC2)cc1	-7.8	53.9*	15.3	23.3
CCc1ccc(OCC(=O)N2CCc3ccccc32)cc1	-7.2	65.3*	23.8	47.1*
COc1cccc(NC(=O)Nc2cccc(C(=O)O)c2)c1	24.4	-41.2	-31.7	-78.0
CC(C)(C)OC(=O)N/N=C\C=C\c1ccc2c(c1)OCO2	0.4	55.7*	34.6	/
CN(C)c1ccc(-c2cccc3nccn23)cc1	0.3	/	/	5.1
Cn1c(=O)cc(OCCCC(=O)NCc2ccco2)c2ccccc21	3.7	13.0	6.3	3.1
SMILES	Vif imaging	HSF1 activator	HSF1 inhib	esBAF inh
COc1cccc(NC(=O)c2ccc(OC(F)(F)F)cc2)c1	-5.1	25.9	17.4	71.7*
Cc1nn(C)cc1C(=O)/C=C/c1ccc([N+](=O)[O-])cc1	-7.9	61.4*	22.0	/
C[C@@H]1CN([C@H](C)CO)S(=O)(=O)c2ccc(-c3ccc(C(=O)N(C)C)cc3)cc2O[C@@H]1CN(C)C(=O)C1CCCCC1	/	/	/	0.6
CC(=O)N(C)C[C@@H]1Oc2cc(-c3ccncc3)ccc2S(=O)(=O)N([C@@H](C)CO)C[C@@H]1C	/	/	/	2.0
O=C(NCCSC1CCCCC1)c1ccccc1	0.4	/	/	/
O=C(Nc1ccc(F)cc1)c1ccc2nc[nH]c2c1	0.0	-15.7	7.1	/
